PubChem BioAssay (NCATS)
Where “and” joins values, the source holds several entries; their conditions need not be identical. Equal values may be shown once. Inconclusive results are not listed. Where a call stands in place of a potency, no number is given. Calls of active or inactive are those of the source. Unless noted, calls follow the shape of the dose curve; as a rule, active = well fitted curve in the direction sought with a large enough effect; inconclusive = small, poorly fitted or top-dose-only effect, or another doubt; inactive = no such curve, though single readings can be large; an effect the other way counts as inactive or inconclusive.

Assays:
[1] = qHTS of pediatric cancer cell lines to identify multiple opportunities for drug repurposing: Primary screen for DAOY cells (AID 1347090); also: nearly all actives have a fitted effect of over 55% in size; also: potency is read from the fitted curve at half-maximal effect
Procedure, shortened: (§1)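 Cell viability, CellTiter-Glo luminescence; 500-1,000 cells/well, 8- or 11-point titration, 48 h compound exposure at 37 degrees C, 5% CO2. Controls: DMSO neutral, bortezomib 2.3 µM final as positive.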

[2] = qHTS of pediatric cancer cell lines to identify multiple opportunities for drug repurposing: Primary screen for SJ-GBM2 cells (AID 1347091); also: potency is read from the fitted curve at half-maximal effect
Procedure, shortened: as §1

[3] = qHTS of pediatric cancer cell lines to identify multiple opportunities for drug repurposing: Primary screen for A673 cells (AID 1347092); also: nearly all actives have a fitted effect of over 45% in size; also: potency is read from the fitted curve at half-maximal effect
Procedure, shortened: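 A673 cells (500-1,000 cells/well) were treated 48 hours at 37 degrees C with compounds at 11-point (0.78 nM to 46 µM) or 8-point (0.59 nM to 46 µM) dilutions. Viability read by CellTiter-Glo luminescence; concentration-response curves fitted.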

[4] = qHTS of pediatric cancer cell lines to identify multiple opportunities for drug repurposing: Primary screen for BT-37 cells (AID 1347094); also: potency is read from the fitted curve at half-maximal effect
Procedure, shortened: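 Quantitative HTS format: each compound titrated (MIPE 11 points from 0.78 nM, NPC 8 points from 0.59 nM) onto cells plated 5 hours earlier. After 48 h at 37 degrees C, CellTiter-Glo luminescence was recorded.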

[5] = qHTS of pediatric cancer cell lines to identify multiple opportunities for drug repurposing: Primary screen for SK-N-MC cells (AID 1347093); also: potency is read from the fitted curve at half-maximal effect
Procedure, shortened: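 Metabolically active cells were quantified by ATP-dependent luminescence (CellTiter-Glo, 15 min at room temperature) following 48 h treatment. Cells had been plated at 500-1,000 per well and settled for 5 h beforehand.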

[6] = qHTS of pediatric cancer cell lines to identify multiple opportunities for drug repurposing: Primary screen for TC32 cells (AID 1347089); also: nearly all actives have a fitted effect of over 60% in size; also: potency is read from the fitted curve at half-maximal effect
Procedure, shortened: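 TC32 cells, 500-1,000/well in growth medium, compound-treated 48 h at 37 °C; viability from CellTiter-Glo luminescence. Primary screen: MIPE 11-point (0.78 nM–46 µM final), NPC 8-point (0.59 nM–46 µM final); confirmatory at 11-point dilutions.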

[7] = molecular target: Parathyroid hormone/parathyroid hormone-related peptide receptor (Homo sapiens) (UniProt Q03431); test: qHTS for PTHR1 Agonists: Optimization Screen against the NCGC LOPAC library (AID 1347079);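 also: GloSensor cAMP luminescence in HEK-293 GP2 cells expressing human PTHR1 with IBMX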
Procedure, shortened: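 Signal increase flags agonism. GP2 cells, derived from HEK-293, express human PTHR1 and a GloSensor cAMP construct.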

[8] = molecular target: T1, Tyrosine-protein phosphatase non-receptor type substrate 1 (Homo sapiens) + Leukocyte surface antigen CD47 (Homo sapiens) (UniProt P78324+Q08722); test: CD47-SIRPalpha protein protein interaction - LANCE assay qHTS validation (AID 1347057; active = well fitted curve in the direction sought with a large enough effect in the signal ratio, with a control signal flat, not every such curve was filed as active; the % refers to the signal ratio; also: series mostly up to about 38 µM)
Procedure, shortened: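 Inhibition of soluble CD47/SIRPalpha ectodomain association by titrated compounds, measured as 665/615 nm time-resolved FRET ratio after sequential 30 min room-temperature incubations.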

[9] = molecular target: T1, Tyrosine-protein phosphatase non-receptor type substrate 1 (Homo sapiens) + Leukocyte surface antigen CD47 (Homo sapiens); test: CD47-SIRPalpha protein protein interaction - Alpha assay qHTS validation (AID 1347059);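 also: bead proximity luminescence from CD47 binding SIRPalpha after compound preincubation with SIRPalpha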
Procedure, shortened: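 AlphaScreen signal between CD47-His (12.5 nM) and biotin-SIRPalpha (25 nM) soluble extracellular domains, bead-captured via Ni-NTA and streptavidin. Compounds, in 7-point titrations, met SIRPalpha 30 min before CD47; PBS pH 7.4 with 0.05% IGEPAL.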

Sequence of Parathyroid hormone/parathyroid hormone-related peptide receptor (Homo sapiens) (Q03431 whole entry, looked up): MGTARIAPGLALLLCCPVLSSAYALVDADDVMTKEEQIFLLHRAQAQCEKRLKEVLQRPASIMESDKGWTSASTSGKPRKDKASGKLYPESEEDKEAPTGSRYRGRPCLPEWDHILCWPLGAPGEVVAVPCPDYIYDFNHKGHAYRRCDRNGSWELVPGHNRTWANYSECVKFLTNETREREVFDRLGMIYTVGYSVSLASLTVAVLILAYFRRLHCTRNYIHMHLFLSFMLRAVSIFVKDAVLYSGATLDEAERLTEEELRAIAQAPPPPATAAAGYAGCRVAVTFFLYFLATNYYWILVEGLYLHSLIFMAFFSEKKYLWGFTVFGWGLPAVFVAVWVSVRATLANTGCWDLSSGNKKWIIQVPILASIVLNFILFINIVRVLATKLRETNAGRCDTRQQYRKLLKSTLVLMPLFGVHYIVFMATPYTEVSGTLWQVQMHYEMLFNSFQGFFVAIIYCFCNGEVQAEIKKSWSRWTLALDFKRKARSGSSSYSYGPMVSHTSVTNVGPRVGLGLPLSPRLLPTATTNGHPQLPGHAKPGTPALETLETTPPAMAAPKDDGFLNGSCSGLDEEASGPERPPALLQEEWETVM
T1 sequence (P78324 whole entry, looked up, the tested form may be a part): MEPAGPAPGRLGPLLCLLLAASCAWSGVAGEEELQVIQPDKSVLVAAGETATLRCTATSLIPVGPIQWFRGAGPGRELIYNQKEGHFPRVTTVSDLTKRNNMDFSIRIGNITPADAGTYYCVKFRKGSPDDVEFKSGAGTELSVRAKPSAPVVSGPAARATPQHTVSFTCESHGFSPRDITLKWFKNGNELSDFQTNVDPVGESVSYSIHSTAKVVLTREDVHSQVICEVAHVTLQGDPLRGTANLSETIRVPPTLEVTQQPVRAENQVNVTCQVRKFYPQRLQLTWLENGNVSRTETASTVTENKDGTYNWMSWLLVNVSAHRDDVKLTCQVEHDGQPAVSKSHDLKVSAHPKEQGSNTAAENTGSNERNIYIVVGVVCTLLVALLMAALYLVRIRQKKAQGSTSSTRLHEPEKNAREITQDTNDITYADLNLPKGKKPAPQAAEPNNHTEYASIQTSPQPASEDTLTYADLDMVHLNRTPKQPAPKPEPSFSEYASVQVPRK
T1 sequence (Q08722 whole entry, looked up, the tested form may be a part): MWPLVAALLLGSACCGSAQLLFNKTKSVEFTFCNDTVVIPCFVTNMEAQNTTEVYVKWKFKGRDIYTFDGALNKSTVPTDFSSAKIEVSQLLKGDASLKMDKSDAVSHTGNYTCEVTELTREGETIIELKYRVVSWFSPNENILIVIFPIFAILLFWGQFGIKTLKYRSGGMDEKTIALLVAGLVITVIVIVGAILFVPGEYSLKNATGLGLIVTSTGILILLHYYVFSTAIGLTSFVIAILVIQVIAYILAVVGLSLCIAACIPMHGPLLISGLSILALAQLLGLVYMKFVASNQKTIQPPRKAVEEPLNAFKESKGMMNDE

| Structure (SMILES) | Potency [1] | Potency [2] | Potency [3] | Potency [4] | Potency [5] | Potency [6] | outcome [7] | outcome [8] | Potency [9] |
| --- | --- | --- | --- | --- | --- | --- | --- | --- | --- |
| C[C@H](Cn1cnc2c(N)ncnc21)OCP(=O)(O)O | inactive | inactive | inactive | inactive | – | – | – | – | – |
| CCCS(=O)c1ccc2nc(NC(=O)OC)[nH]c2c1 (stereo not drawn) | 26.6 µM (active) and 23.5 µM (active) | 21.1 µM (active) and 18.7 µM (active) | 29.6 µM (active) | – | 7.5 µM (active) and 18.7 µM (active) | – | – | – | – |
| CN(c1nccc(=O)[nH]1)C1CCN(c2nc3ccccc3n2Cc2ccc(F)cc2)CC1 | inactive | inactive | inactive | inactive | 2.64 µM (active) | inactive | – | – | – |
| Cc1ccc(C)c(OCCCC(C)(C)C(=O)O)c1 | inactive | inactive | – | inactive | – | inactive | – | – | – |
| O=C(CS(=O)Cc1ccco1)NCC=CCOc1cc(CN2CCCCC2)ccn1 (stereo not drawn) | inactive | inactive | inactive | inactive | – | inactive | – | – | – |
| CCC[C@@H]1C[C@@H](C(=O)N[C@@H]([C@H]2O[C@H](SC)[C@H](O)[C@@H](O)[C@H]2O)[C@@H](C)O)N(C)C1 | inactive | inactive | inactive | inactive | inactive | inactive | – | – | – |
| COc1cc(Nc2c(C#N)cnc3cc(OCCCN4CCN(C)CC4)c(OC)cc23)c(Cl)cc1Cl | 13.3 µM (active) and 23.5 µM (active) | 23.7 µM (active) | 10.6 µM (active) and 11.8 µM (active) | 17.4 µM (active) | – | – | – | – | – |
| Nc1ccn([C@@H]2O[C@H](CO)[C@@H](O)C2O)c(=O)n1 (stereo partly drawn) | inactive | inactive | inactive | inactive | inactive | inactive | inactive | – | – |
| CCCOc1ccc2nc(NC(=O)OC)[nH]c2c1 | 66.8 nM (active) and 14.8 nM (active) | 0.001 µM (active) | 33.5 nM (active) and 11.8 nM (active) | 123 nM (active) and 27.3 nM (active) | – | 187 nM (active) and 131 nM (active) | – | – | – |
| CN(C)c1ccc(O)c2c1C[C@H]1C[C@H]3[C@H](N(C)C)C(=O)C(C(N)=O)=C(O)[C@@]3(O)C(=O)C1=C2O | inactive | inactive | – | – | – | inactive | – | – | – |
| Cc1cc(C2CCCCC2)n(O)c(=O)c1 | 10.6 µM (active) | – | 2.96 µM (active) | 3.09 µM (active) | 750 nM (active) and 1.18 µM (active) | 7.45 µM (active) | – | – | – |
| CN(C)C(=O)COC(=O)Cc1ccc(OC(=O)c2ccc(N=C(N)N)cc2)cc1 | inactive | inactive | – | inactive | – | inactive | – | – | – |
| Cc1nccn1CC1CCc2c(c3ccccc3n2C)C1=O (stereo not drawn) | inactive | inactive | inactive | inactive | inactive | inactive | – | – | – |
| O=C(NOCC1CC1)c1ccc(F)c(F)c1Nc1ccc(I)cc1Cl | 21.1 µM (active) and 11.8 µM (active) | 9.35 µM (active) | 10.6 µM (active) and 9.35 µM (active) | 24.6 µM (active) and 21.7 µM (active) | 16.8 µM (active) and 1.87 µM (active) | inactive | – | – | – |
| CN(C)CCc1c[nH]c2ccc(Cn3cncn3)cc12 | inactive | inactive | inactive | 19.3 µM (active) | inactive | inactive | – | – | – |
| O=C(O)CCNC(=O)c1ccc(N=Nc2ccc(O)c(C(=O)O)c2)cc1 | inactive | inactive | inactive | inactive | – | inactive | – | – | – |
| CC(C)C[C@H](NC(=O)[C@H](Cc1ccccc1)NC(=O)c1cnccn1)B(O)O | 0.0296 µM (active) | 0.0266 µM (active) | 0.0531 µM (active) | 0.0347 µM (active) | – | – | – | – | – |
| NNc1nncc2ccccc12 | inactive | inactive | inactive | inactive | inactive | inactive | inactive | – | – |

| Structure (SMILES) | Potency [1] | Potency [2] | Potency [3] | Potency [4] | Potency [5] | Potency [6] | outcome [7] | outcome [8] | Potency [9] |
| --- | --- | --- | --- | --- | --- | --- | --- | --- | --- |
| O=C1CCc2ccc(OCCCCN3CCN(c4cccc(Cl)c4Cl)CC3)cc2N1 | inactive | 18.8 µM (active) | inactive | inactive | inactive | inactive | – | – | – |
| Cc1cccc(-c2[nH]ncc2-c2ccc3ncccc3n2)n1 | inactive | inactive | inactive | – | inactive | – | – | inactive | inactive |
| O=P(O)(O)C(O)(Cn1ccnc1)P(=O)(O)O | inactive | inactive | inactive | inactive | – | – | – | – | – |
| CC(C)c1nc(CN(C)C(=O)N[C@H](C(=O)N[C@@H](Cc2ccccc2)C[C@H](O)[C@H](Cc2ccccc2)NC(=O)OCc2cncs2)C(C)C)cs1 | inactive | – | – | inactive | – | inactive | – | – | – |
| CC(C)c1ccc2oc3nc(N)c(C(=O)O)cc3c(=O)c2c1 | inactive | inactive | inactive | inactive | inactive | inactive | – | – | – |
| Nc1nc(Cl)nc2c1ncn2[C@H]1C[C@H](O)[C@@H](CO)O1 | – | 7.43 µM (active) | 2.96 µM (active) | 0.273 µM (active) | – | 1.17 µM (active) | – | – | – |
| Clc1ccc(C(Cn2ccnc2)OCc2ccsc2Cl)c(Cl)c1 (stereo not drawn) | inactive | – | 23.5 µM (active) | 0.001 µM (active) | 2.66 µM (active) | inactive | – | – | – |
| O=C(NC(Cc1cc(=O)[nH]c2ccccc12)C(=O)O)c1ccc(Cl)cc1 (stereo not drawn) | inactive | inactive | inactive | inactive | – | inactive | – | – | – |
| O=C(O)c1cc(=O)c2c(OCC(O)COc3cccc4oc(C(=O)O)cc(=O)c34)cccc2o1 | inactive | inactive | inactive | inactive | inactive | – | – | – | – |
| OC(CN1CCN(c2cccc(Cl)c2)CC1)C(c1ccccc1)c1ccccc1 (stereo not drawn) | – | – | 18.7 µM (active) | – | 10.5 µM (active) | inactive | inactive | – | – |
| C[C@]12CCC(=O)C=C1CC[C@@H]1[C@H]2[C@@H](O)C[C@@]2(C)[C@H]1CC[C@]2(O)C(=O)CO | inactive | inactive | 18.7 µM (active) | inactive | – | – | – | – | – |
| CNC[C@@H](O)[C@@H](O)[C@H](O)[C@H](O)CO | inactive | inactive | inactive | inactive | – | – | – | – | – |
| CS(=O)(=O)OCCCCOS(C)(=O)=O | inactive | inactive | inactive | inactive | – | inactive | – | – | – |
| Cc1cc(=O)c2c(O)c3c(O)cc(=O)c4c3c3c(cc(O)c1c23)C(C)(C)C=4O | 1.16 µM (active) and 18.7 µM (active) | 0.332 µM (active) | – | 1.69 µM (active) and 6.85 µM (active) | 1.3 µM (active) and 1.48 µM (active) | – | – | – | – |
| O=C(NCCO[N+](=O)[O-])c1cccnc1 | inactive | inactive | inactive | inactive | – | inactive | – | – | – |
| COC(=O)N[C@H](C(=O)N[C@@H](Cc1ccccc1)[C@@H](O)CN(Cc1ccc(-c2ccccn2)cc1)NC(=O)[C@@H](NC(=O)OC)C(C)(C)C)C(C)(C)C | inactive | inactive | inactive | inactive | inactive | inactive | – | – | – |
| CC[C@]1(O)C[C@H]2CN(CCc3c([nH]c4ccccc34)[C@@](C(=O)OC)(c3cc4c(cc3OC)N(C=O)[C@H]3[C@@](O)(C(=O)OC)[C@H](OC(C)=O)[C@]5(CC)C=CCN6CC[C@]43[C@@H]65)C2)C1 | 59 nM (active) and 26.6 nM (active) | 1 nM (active) and 84.1 nM (active) | 4.7 nM (active) and 5.3 nM (active) | 21.7 nM (active) and 17.4 nM (active) | 11.8 nM (active) and 6.7 nM (active) | 33 nM (active) and 83.6 nM (active) | – | – | – |
| COc1c(O)cc2c(c1O)[C@@H]1O[C@H](CO)[C@@H](O)[C@H](O)[C@H]1OC2=O | inactive | inactive | inactive | inactive | – | inactive | – | – | – |
